For 6 molecules, percent of control, lower = inhibition results are on record in PubChem BioAssay AID1275 (Emory University Molecular Libraries Screening Center, 2008).

Screen size: about 1,000 compounds; about 160 (16%) were called active. How the calls were made is not given here. This is one part of the list.

The target in this experiment is Neutrophil cytosol factor 1 (Homo sapiens) (UniProt P14598). Put plainly: blockers of ligand binding to p47phox – biochemical, NADPH oxidase regulatory subunit, fluorescence polarization, dose response (AID 1275). Particulars: at 12.5 µM.
Chain of Neutrophil cytosol factor 1 (Homo sapiens) (P14598 whole entry, looked up): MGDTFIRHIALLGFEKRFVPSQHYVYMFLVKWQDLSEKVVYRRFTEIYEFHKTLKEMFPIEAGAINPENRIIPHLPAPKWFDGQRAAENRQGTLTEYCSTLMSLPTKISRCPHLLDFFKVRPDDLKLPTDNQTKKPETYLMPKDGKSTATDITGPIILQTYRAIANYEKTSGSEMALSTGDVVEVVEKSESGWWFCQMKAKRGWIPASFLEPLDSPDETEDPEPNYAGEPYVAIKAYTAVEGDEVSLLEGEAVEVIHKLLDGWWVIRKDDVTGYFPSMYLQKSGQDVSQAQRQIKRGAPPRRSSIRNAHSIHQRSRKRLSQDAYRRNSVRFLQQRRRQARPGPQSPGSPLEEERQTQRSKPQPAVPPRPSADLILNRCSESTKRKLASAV
For `N#CC(C#N)=C1C=C2C=C(N3CCCCC3)CCC2CC1` (stereo unspecified), the percent of control, lower = inhibition is 107 (active).

Turning to `Cc1ccc(-n2c(C)cc(C3N=C(N)Nc4nc5ccccc5n43)c2C)c(C)c1` (stereo unspecified), the percent of control, lower = inhibition is 66.2 (active).

As for `CCN1CCN(Cc2ccc(NC(=O)c3ccc(C)c(NC(=O)c4c[nH]c5cc(C(F)(F)F)ccc5c4=O)c3)cc2C(F)(F)F)CC1`, the percent of control, lower = inhibition was 53.8 (active).

For `CN(C)c1ccc(/C=C/C(=O)c2cc(Cl)ccc2O)cc1`, the percent of control, lower = inhibition is 50.8 (active).

As to `Cc1ccc2cc3c(N)c4c(C)ccc(C)c4nc3nc2c1`, the percent of control, lower = inhibition is 51.8 (active).

As to `CN(C)c1ccc(/C=C(\C#N)C(=O)c2ccccc2)cc1`, the percent of control, lower = inhibition is 69.6 (active).
